Several values for one entry are separate records, joined by “and”; a condition that tells them apart may be missing. Equal values may be shown once. Inconclusive results are not listed. Entries that show only a call come without a potency. Activity calls are given as the source filed them. Unless noted, the call rests on the fitted dose curve; in most records, active means well fitted inhibition curve with a large enough effect; inconclusive means small, poorly fitted or top-dose-only effect; inactive means flat fitted curve, though single readings scatter. Peptide text beside a SMILES is read from it.
What was measured:
[1] = target: Ubiquitin carboxyl-terminal hydrolase 1 (Homo sapiens) (UniProt O94782); assay: Inhibitors of USP1/UAF1: Pilot qHTS (AID 504865); further: nearly all actives have a fitted effect of over 35% in size; further: potency means the concentration at half of the fitted maximal effect
Procedure, shortened: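 Deubiquitinase activity followed as kinetic rhodamine fluorescence release from 150 nM Ub-Rho. 1 nM USP1/UAF1 with compound, after 15 min room-temperature preincubation, in HEPES pH 7.8 buffer containing TCEP, EDTA, BSA and Tween-20.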

[2] = qHTS assay for small molecule antagonists of peroxisome proliferator-activated receptor delta signaling (AID 588535; active means well fitted inhibition curve with a large enough effect in the signal ratio, with a control signal flat, not every such curve was filed as active; the % refers to the signal ratio;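 on max response: cells co-treated with a PPAR-delta agonist as stimulator during compound exposure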); details: HEK293T PPARd-UAS-bla, beta-lactamase FRET ratio, 18 h; 460 nm channel
Procedure, shortened: (§1)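 Antagonist-mode qHTS using GeneBLAzer PPAR-delta-UAS-bla HEK293T cells; compound exposure 18 hrs at 37 C over a titration. Ratiometric CCF4 fluorescence at 460/530 nm; concentration-response points fitted to the Hill equation.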

[3] = target: Peroxisome proliferator-activated receptor delta (Homo sapiens) (UniProt Q03181); assay: as above
Procedure, shortened: as §1

[4] = target: Estrogen receptor (Homo sapiens) (UniProt P03372); assay: qHTS assay for small molecule antagonists of estrogen receptor alpha signaling (AID 588513; active means well fitted curve in the direction sought with a large enough effect in the signal ratio, with a control signal flat, not every such curve was filed as active; the % refers to the signal ratio)
Procedure, shortened: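 Antagonist mode: inhibition of 0.5 nM 17-beta-estradiol-driven beta-lactamase reporter in HEK 293 ER-alpha-UAS-bla cells, 18 h at 37C, CCF4 readout after 2 h at RT. Normalised to estradiol and DMSO; titration fitted to Hill.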

[5] = target: Estrogen receptor (Homo sapiens) (UniProt P03372); assay: qHTS assay for small molecule agonists of estrogen receptor alpha signaling (AID 588514; calls by dose curve; further: nearly all actives have a fitted effect of over 70% in size)
Procedure, shortened: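 Fluorescence from CCF4 cleavage reports ER-alpha-driven beta-lactamase expression in HEK 293 cells treated 18 hrs at 37 C. Data normalized to 17-beta-estradiol (20 nM) and DMSO, fitted to Hill equation.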

[6] = target: Androgen receptor (Homo sapiens) (UniProt P10275); assay: qHTS assay for small molecule agonists of androgen receptor signaling (AID 588515; active means well fitted curve in the direction sought with a large enough effect in the signal ratio, with a control signal flat; the % refers to the signal ratio); details: AR-UAS-bla HEK293, beta-lactamase ratio, agonist 16 h; stronger effect = higher value
Procedure, shortened: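 Stimulation of an AR-responsive β-lactamase reporter in GripTite HEK293 cells was measured after 16 h compound exposure at 37 °C, via CCF4 fluorescence after 2 h RT. EC50 from Hill fits, normalized to R1881 at 30 nM.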

[7] = target: Bile acid receptor (Homo sapiens) (UniProt Q96RI1); assay: qHTS assay for small molecule antagonists of farnesoid X receptor signaling (AID 588526; calls by dose curve)
Procedure, shortened: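 Beta-lactamase reporter antagonist mode: HEK293T FXR-UAS-bla cells, titrated compound, CDCA stimulation, 16 h 37 C, CCF4 dye 2 h RT. Data normalized to CDCA 50 uM and DMSO; Hill-fit IC50.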

[8] = target: Glucocorticoid receptor (Homo sapiens) (UniProt P04150); assay: qHTS assay for small molecule antagonists of glucocorticoid receptor signaling (AID 588533; active means well fitted inhibition curve with a large enough effect in the signal ratio, with a control signal flat, not every such curve was filed as active; the % refers to the signal ratio;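 further: cells stimulated with 2 nM dexamethasone as agonist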)
Procedure, shortened: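 Antagonist-mode qHTS: compound titrations added to GRE-bla HeLa cells, then dexamethasone 2 nM final; 18 h, 37 C. CCF4 FRET fluorescence normalized to dexamethasone and DMSO; IC50 from Hill fit.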

[9] = target: Peroxisome proliferator-activated receptor gamma (Homo sapiens) (UniProt P37231); assay: qHTS assay for small molecule agonists of peroxisome proliferator-activated receptor gamma signaling (AID 588536; active means well fitted curve in the direction sought with a large enough effect in the signal ratio, with a control signal flat, not every such curve was filed as active; the % refers to the signal ratio)
Procedure, shortened: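 Beta-lactamase reporter read-out: CCF4 fluorescence (ex 405, em 460/530 nm) after 2 h at RT. HEK293 GeneBLAzer cells were treated for 16 h at 37 C. Hill fits gave EC50 and efficacy versus 2 uM rosiglitazone (100%) and DMSO (0%).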

[10] = target: Peroxisome proliferator-activated receptor gamma (Homo sapiens) (UniProt P37231); assay: qHTS assay for small molecule antagonists of peroxisome proliferator-activated receptor gamma signaling (AID 588537; active means well fitted inhibition curve with a large enough effect in the signal ratio, with a control signal flat, not every such curve was filed as active; the % refers to the signal ratio;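 further: reporter cells co-stimulated with 50 nM rosiglitazone agonist during compound treatment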)
Procedure, shortened: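 Cell-based beta-lactamase assay; GW9662 served as the antagonist control. Stimulation used rosiglitazone, final 50 nM, 16 h, 37 C.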

Sequence of Peroxisome proliferator-activated receptor gamma (Homo sapiens) (P37231 whole entry, looked up): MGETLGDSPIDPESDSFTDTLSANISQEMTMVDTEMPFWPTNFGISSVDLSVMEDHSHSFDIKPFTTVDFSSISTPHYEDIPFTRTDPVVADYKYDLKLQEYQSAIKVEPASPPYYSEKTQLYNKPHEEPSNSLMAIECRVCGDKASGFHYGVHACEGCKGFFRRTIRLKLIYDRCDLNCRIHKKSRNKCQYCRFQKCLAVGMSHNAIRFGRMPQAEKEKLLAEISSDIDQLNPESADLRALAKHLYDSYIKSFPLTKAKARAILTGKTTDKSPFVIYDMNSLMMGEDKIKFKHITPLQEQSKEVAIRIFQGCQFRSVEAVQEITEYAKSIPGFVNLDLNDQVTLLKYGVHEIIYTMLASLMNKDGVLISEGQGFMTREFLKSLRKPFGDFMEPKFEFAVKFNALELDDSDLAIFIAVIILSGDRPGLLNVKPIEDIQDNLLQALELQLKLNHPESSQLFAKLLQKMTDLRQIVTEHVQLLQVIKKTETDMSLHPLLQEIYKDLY
Sequence of Ubiquitin carboxyl-terminal hydrolase 1 (Homo sapiens) (O94782 whole entry, looked up): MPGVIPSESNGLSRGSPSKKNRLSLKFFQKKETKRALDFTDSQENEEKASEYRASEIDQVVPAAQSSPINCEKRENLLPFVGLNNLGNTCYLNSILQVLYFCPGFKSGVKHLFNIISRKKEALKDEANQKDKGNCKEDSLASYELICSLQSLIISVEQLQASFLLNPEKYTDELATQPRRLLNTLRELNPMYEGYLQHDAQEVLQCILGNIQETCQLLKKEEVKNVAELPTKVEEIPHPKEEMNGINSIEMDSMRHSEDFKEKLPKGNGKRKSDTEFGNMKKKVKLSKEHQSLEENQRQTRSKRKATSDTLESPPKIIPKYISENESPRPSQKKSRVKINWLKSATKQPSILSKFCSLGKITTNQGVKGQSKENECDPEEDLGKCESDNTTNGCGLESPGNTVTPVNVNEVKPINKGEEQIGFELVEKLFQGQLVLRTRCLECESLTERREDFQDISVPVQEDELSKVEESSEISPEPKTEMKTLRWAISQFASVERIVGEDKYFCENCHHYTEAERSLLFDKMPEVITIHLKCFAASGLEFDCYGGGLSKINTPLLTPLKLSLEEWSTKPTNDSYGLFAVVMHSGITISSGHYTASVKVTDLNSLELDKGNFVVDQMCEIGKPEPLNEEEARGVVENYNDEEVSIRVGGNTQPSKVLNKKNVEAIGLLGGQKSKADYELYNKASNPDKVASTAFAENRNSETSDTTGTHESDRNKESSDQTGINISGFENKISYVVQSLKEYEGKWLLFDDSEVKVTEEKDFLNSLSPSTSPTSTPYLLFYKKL
Sequence of Bile acid receptor (Homo sapiens) (Q96RI1 whole entry, looked up): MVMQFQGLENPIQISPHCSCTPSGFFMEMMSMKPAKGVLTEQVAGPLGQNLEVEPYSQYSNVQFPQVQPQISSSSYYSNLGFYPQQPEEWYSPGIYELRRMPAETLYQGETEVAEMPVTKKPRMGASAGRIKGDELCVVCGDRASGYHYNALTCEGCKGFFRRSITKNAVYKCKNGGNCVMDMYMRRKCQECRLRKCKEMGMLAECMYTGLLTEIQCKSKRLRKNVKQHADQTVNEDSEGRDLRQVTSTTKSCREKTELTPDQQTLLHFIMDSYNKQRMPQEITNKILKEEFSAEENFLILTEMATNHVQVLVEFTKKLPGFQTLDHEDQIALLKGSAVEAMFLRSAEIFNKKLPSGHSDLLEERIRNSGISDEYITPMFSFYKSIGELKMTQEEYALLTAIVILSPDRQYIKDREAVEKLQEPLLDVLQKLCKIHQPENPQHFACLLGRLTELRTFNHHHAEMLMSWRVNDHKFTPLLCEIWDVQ
Sequence of Peroxisome proliferator-activated receptor delta (Homo sapiens) (Q03181 whole entry, looked up): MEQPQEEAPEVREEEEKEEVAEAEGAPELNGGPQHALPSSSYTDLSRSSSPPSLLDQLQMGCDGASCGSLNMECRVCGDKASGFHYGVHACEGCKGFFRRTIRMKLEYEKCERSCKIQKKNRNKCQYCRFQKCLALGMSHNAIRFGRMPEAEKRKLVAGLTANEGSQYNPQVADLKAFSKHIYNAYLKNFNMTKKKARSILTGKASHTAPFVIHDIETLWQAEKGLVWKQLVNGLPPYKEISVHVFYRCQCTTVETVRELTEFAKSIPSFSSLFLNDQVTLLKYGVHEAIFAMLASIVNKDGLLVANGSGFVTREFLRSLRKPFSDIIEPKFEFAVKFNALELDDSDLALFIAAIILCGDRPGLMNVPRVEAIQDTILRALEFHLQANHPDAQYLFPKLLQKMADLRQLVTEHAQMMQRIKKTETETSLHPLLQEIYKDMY
Sequence of Estrogen receptor (Homo sapiens) (P03372 whole entry, looked up): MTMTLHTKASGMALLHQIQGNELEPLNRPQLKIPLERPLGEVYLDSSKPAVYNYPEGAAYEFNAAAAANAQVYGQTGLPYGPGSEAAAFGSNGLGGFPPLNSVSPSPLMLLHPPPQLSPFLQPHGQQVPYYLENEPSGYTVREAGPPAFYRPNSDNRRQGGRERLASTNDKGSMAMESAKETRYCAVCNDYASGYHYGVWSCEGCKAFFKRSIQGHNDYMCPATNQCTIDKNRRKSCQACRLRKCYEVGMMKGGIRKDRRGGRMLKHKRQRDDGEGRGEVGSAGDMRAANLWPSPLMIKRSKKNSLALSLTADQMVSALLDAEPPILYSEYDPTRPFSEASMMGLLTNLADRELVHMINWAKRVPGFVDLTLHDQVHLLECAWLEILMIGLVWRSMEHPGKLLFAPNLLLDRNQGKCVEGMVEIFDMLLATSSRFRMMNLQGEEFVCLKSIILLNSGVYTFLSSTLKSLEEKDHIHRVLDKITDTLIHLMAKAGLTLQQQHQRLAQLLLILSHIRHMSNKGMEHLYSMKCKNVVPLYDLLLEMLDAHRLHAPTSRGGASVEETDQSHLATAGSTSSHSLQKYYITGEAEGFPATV
Sequence of Glucocorticoid receptor (Homo sapiens) (P04150 whole entry, looked up): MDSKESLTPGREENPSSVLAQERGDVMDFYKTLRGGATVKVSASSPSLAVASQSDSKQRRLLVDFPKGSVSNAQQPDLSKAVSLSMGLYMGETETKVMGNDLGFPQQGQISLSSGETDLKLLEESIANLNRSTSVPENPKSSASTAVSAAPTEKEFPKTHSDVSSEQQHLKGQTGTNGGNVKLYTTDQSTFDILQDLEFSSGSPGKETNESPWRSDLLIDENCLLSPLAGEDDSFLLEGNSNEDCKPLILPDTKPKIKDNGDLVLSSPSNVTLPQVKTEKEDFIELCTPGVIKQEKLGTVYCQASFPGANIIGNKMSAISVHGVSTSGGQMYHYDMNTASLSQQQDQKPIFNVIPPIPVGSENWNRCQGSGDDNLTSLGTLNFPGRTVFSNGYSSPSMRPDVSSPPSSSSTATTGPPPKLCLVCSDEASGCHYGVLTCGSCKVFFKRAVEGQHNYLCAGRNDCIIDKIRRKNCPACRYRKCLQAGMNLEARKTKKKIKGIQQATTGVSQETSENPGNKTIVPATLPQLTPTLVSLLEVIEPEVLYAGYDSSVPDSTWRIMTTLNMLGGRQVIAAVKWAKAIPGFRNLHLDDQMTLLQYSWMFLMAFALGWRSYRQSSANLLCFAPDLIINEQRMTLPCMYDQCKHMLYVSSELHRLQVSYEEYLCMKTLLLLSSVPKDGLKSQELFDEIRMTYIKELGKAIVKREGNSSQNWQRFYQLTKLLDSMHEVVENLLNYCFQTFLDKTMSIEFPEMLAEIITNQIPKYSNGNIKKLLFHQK
Sequence of Androgen receptor (Homo sapiens) (P10275 whole entry, looked up): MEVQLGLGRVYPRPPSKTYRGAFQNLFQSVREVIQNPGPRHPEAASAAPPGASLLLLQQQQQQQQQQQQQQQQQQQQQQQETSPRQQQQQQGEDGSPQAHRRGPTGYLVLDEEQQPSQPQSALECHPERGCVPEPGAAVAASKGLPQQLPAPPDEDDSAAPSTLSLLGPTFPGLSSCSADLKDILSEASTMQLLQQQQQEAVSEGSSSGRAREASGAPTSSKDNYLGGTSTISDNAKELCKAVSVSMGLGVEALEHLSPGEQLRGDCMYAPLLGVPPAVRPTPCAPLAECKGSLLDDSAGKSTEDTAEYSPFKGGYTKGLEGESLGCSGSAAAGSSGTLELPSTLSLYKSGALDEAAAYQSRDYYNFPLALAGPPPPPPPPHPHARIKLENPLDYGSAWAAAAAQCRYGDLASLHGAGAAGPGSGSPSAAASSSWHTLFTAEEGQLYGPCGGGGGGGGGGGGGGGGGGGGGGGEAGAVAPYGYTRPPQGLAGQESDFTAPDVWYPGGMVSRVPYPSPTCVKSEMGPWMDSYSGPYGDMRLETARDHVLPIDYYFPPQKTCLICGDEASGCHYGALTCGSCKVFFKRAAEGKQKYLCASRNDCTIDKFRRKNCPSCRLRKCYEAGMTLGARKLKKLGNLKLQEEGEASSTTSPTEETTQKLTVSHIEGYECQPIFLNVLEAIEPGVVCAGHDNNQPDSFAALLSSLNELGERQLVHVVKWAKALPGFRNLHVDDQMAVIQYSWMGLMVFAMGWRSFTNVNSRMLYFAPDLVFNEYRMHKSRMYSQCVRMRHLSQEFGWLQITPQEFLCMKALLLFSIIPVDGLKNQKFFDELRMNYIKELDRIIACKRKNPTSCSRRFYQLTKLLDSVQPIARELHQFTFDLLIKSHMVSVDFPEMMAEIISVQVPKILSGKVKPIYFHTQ

For `Cc1cc2c(s1)Nc1ccccc1N=C2N1CCN(C)CC1`, which Potency [1] is on record?
Its Potency is “inactive”.

With `N=C(N=C(N)N)N1CCOCC1` as the compound, how does the Potency [1] read?
The Potency was “inactive”.

For `CCOc1cc(CC(=O)N[C@@H](CC(C)C)c2ccccc2N2CCCCC2)ccc1C(=O)O`, which Potency [1] is on record?
The Potency was “inactive”.

With `COCCCOc1ccnc(CS(=O)c2nc3ccccc3[nH]2)c1C` (stereo not drawn) as the compound, how does the Potency [1] read?
The Potency was “inactive”.

For `Cc1cc2cc3c(C)cc(=O)oc3c(C)c2o1`, which Potency [1] is on record?
Its Potency is “inactive”.

For `C=C(c1ccc(C(=O)O)cc1)c1cc2c(cc1C)C(C)(C)CCC2(C)C`, which Potency [1] is on record?
The Potency was 22.4 µM (active).

With `O=C(O)c1cc(=O)c2c(OCC(O)COc3cccc4oc(C(=O)O)cc(=O)c34)cccc2o1` as the compound, how does the Potency [1] read?
Its Potency is “inactive”.

Which max response [2] does the source give for `CCCCC(CC)COC(=O)C(C#N)=C(c1ccccc1)c1ccccc1` (stereo not drawn) here?
Its max response is -3.97%.

And the outcome [3]?
Its outcome is “inactive”.

Which results are given for `c1ccc2[nH]c(-c3cscn3)nc2c1`?
Potency [1]: inactive; outcome [4]: inactive; outcome [5]: inactive; activation [6]: 7.31% (inactive) and -15.4% (inactive); outcome [7]: inactive; outcome [8]: inactive; max response [2]: -13.4%; outcome [3]: inactive; outcome [9]: inactive; Potency [10]: inactive

For `Oc1ccc(OCc2ccccc2)cc1`, which Potency [1] is on record?
The Potency was “inactive”.

What does the source list for `CCCc1cc(=O)[nH]c(=S)[nH]1`?
Potency [1]: inactive; outcome [4]: inactive; outcome [5]: inactive; max response [2]: 15.2% and -59%; outcome [3]: inactive; outcome [9]: inactive; Potency [10]: inactive

With `Nc1ccc(S(N)(=O)=O)cc1` as the compound, how does the Potency [1] read?
The Potency was “inactive”.

And the outcome [8]?
The outcome was “inactive”.

For `Nc1cccc2c1CN(C1CCC(=O)NC1=O)C2=O` (stereo not drawn), which Potency [1] is on record?
Its Potency is “inactive”.

What does the source list for `CN(C)c1ccc2nc3ccc(=[N+](C)C)cc-3sc2c1`?
outcome [5]: inactive; outcome [8]: inactive; outcome [9]: inactive

Which Potency [1] does the source give for `CC(S)C(=O)NCC(=O)O` (stereo not drawn) here?
The Potency was “inactive”.

With `COC(=O)[C@H](Cc1ccccc1)NC(=O)[C@@H](N)CC(=O)O` (H-Asp-Phe-OMe) as the compound, how does the Potency [1] read?
Its Potency is “inactive”.

What about the outcome [4] of the same compound?
The outcome was “inactive”.

What about the outcome [5] of the same compound?
Its outcome is “inactive”.

What about the outcome [7] of the same compound?
The outcome was “inactive”.

What about the outcome [8] of the same compound?
Its outcome is “inactive”.

What about the max response [2] of the same compound?
The max response was -1.9% and 6.72%.

What about the outcome [3] of the same compound?
Its outcome is “inactive”.

What about the outcome [9] of the same compound?
The outcome was “inactive”.

What about the Potency [10] of the same compound?
Its Potency is “inactive”.

— PubChem BioAssay (NCATS)
